From PubChem BioAssay (Tox21) come the findings set out here.

Experiment [1] can be described thus: qHTS assay to identify small molecule agonists of the estrogen receptor alpha (ER-alpha) signaling pathway in the presence of an antagonist - cell viability counter screen (AID 1259386).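 Note: series mostly up to about 92 µM; cells exposed to compounds for 22 h at 37 °C before the viability read; nearly all actives have a fitted effect of over 30% in size.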 In outline: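 VM7Luc4E2 cells (endogenous full-length ER-alpha, 4×ERE-luciferase) were held 5 days in phenol red-free medium with 10% charcoal-stripped FBS, plated, then given 10.0nM ICI-182,780 and compounds at 15 concentrations for 22hr at 37C; viability read by CellTiter-Fluor fluorescence.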
(In general: Quantitative high-throughput screening tests each substance at several concentrations.)

For experiment [2], the target named is Progesterone receptor (Homo sapiens) (UniProt P06401). Description: qHTS assay to identify small molecule agonists of the progesterone receptor (PR) signaling pathway (AID 1346784; calls by dose curve; note: nearly all actives have a fitted effect of over 30% in size). In outline: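 PR-UAS-bla HEK 293T cells carrying a UAS-driven beta-lactamase reporter were seeded in medium with 2% charcoal-stripped FBS, preincubated 6 hr at 37C, then exposed to compounds in DMSO for 16 hr; agonism was read by LiveBLAzer B/G FRET fluorescence.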

The nature of experiment [3]: qHTS assay to identify small molecule antagonists of the progesterone receptor (PR) signaling pathway - cell viability counter screen (AID 1346798). Note: series mostly up to about 92 µM; nearly all actives have a fitted effect of over 50% in size. In outline:
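PR-UAS-bla HEK293T cells in medium with 2% charcoal-stripped FBS were treated with compounds plus R5020 for 16 hr at 37C. Cell viability was then read by CellTiter-Glo luminescence after 30 min at room temperature in the same wells.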

A short description of experiment [4]: qHTS assay to identify small molecule agonists of the progesterone receptor (PR) signaling pathway - cell viability counter screen (AID 1346799; calls by dose curve; note: nearly all actives have a fitted effect of over 45% in size; note: potency is the fitted concentration of half-maximal effect). In outline:
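PR-UAS-bla HEK293T cells, 3,000 per well in medium with 2% charcoal-stripped FBS, were preincubated 6 hr at 37C, then exposed to compounds for 16 hr; viability was read as CellTiter-Glo luminescence after 30 min at room temperature.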

Experiment [5] can be described thus: qHTS assay to identify small molecule antagonists of the TGF-beta/Smad signaling pathway - cell viability counter screen (AID 1346824). Note: nearly all actives have a fitted effect of over 50% in size. In outline: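 Cytotoxicity counter-screen run in the same wells as the beta-lactamase Smad reporter read: CellTiter-Glo luminescence after 30 min at room temperature. HEK 293T SBE-bla cells had 5 hr compound exposure at 37 C with TGF-beta1 (0.25 ng/mL stock).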

A short description of experiment [6]: qHTS assay to identify small molecule agonists of the TGF-beta/Smad signaling pathway - cell viability counter screen (AID 1346829). Note: top concentration of the series differs between compounds; nearly all actives have a fitted effect of over 45% in size. In outline: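 Here the cytotoxicity of library compounds is measured in SBE-bla HEK 293T cells treated for 5 hr, using CellTiter-Glo added to wells already read for the beta-lactamase reporter.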
The target in experiment [7] is Progesterone receptor (Homo sapiens) (UniProt P06401). The experiment in a line: qHTS assay to identify small molecule antagonists of the progesterone receptor (PR) signaling pathway (AID 1346795; active = well fitted inhibition curve with a large enough effect in the signal ratio in the repeat runs, not every such curve was filed as active; the % refers to the signal ratio; note: potency is the fitted concentration of half-maximal effect). In outline:
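PR-UAS-bla HEK293T cells carrying a UAS-driven beta-lactamase reporter were plated in medium with 2% charcoal-stripped FBS and rested 6 hr at 37C. Compounds were added with 1 nM R5020 (final) for 16 hr, then FRET substrate loaded 2 hr at room temperature.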

Experiment [8] can be described thus: qHTS assay to identify small molecule agonists of the TGF-beta/Smad signaling pathway (AID 1346859; active = well fitted activation curve with a large enough effect in the signal ratio in the repeat runs, not every such curve was filed as active; the % refers to the signal ratio; note: series mostly up to about 77 µM). In outline:
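HEK 293T cells stably carrying a beta-lactamase reporter driven by the Smad binding element were seeded overnight, exposed to DMSO-dissolved compounds for 5 hr at 37 C, 5% CO2, then loaded with FRET substrate for 2 hr at room temperature.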

The target in experiment [9] is Thyrotropin-releasing hormone receptor (Homo sapiens) (UniProt P34981). Description: qHTS assay to identify small molecule antagonists of the thyrotropin-releasing hormone receptor (TRHR) signaling pathway (AID 1346877; active = well fitted inhibition curve with a large enough effect in the repeat runs, not every such curve was filed as active; note: series mostly up to about 51 µM). In outline: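 TRHR-expressing HEK293 cells were seeded, cultured 18 h at 37 °C, then loaded with calcium dye for 2 h. Compounds were pre-incubated 5 min at room temperature before 1 nM TRH (final) was added, and kinetic fluorescence was recorded for 3 min.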

The target is the same in experiment [10]. Description: qHTS assay to identify small molecule agonists of the thyrotropin-releasing hormone receptor (TRHR) signaling pathway (AID 1346891; calls by dose curve; note: series mostly up to about 58 µM). In outline: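 TRHR-expressing HEK293 cells were plated 18 h at 37 °C/5% CO2, loaded with calcium dye 2 h at 37 °C, then given compound in DMSO; fluorescence was read kinetically for 3 min at 1 s intervals.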

Results filed as inconclusive are left out. Active and inactive are the calls of the source. Unless noted, calls come from the whole dose curve; as a rule, active = well fitted curve in the direction sought with a large enough effect in the repeat runs; inconclusive = weak or mixed curves; inactive = no such curve, though single readings can be large; an effect the other way counts as inactive or inconclusive.

Sequence of Thyrotropin-releasing hormone receptor (Homo sapiens) (P34981 whole entry, looked up): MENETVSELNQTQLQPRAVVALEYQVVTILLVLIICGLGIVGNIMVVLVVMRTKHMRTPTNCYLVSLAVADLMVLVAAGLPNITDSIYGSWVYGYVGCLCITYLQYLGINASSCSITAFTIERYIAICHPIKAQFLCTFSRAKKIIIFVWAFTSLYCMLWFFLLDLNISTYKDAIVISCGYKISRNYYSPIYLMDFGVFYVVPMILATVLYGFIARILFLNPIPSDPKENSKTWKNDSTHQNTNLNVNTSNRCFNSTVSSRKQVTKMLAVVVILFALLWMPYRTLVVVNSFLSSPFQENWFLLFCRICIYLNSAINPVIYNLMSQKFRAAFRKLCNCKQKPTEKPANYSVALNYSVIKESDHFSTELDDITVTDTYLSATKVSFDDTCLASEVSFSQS
Sequence of Progesterone receptor (Homo sapiens) (P06401 whole entry, looked up): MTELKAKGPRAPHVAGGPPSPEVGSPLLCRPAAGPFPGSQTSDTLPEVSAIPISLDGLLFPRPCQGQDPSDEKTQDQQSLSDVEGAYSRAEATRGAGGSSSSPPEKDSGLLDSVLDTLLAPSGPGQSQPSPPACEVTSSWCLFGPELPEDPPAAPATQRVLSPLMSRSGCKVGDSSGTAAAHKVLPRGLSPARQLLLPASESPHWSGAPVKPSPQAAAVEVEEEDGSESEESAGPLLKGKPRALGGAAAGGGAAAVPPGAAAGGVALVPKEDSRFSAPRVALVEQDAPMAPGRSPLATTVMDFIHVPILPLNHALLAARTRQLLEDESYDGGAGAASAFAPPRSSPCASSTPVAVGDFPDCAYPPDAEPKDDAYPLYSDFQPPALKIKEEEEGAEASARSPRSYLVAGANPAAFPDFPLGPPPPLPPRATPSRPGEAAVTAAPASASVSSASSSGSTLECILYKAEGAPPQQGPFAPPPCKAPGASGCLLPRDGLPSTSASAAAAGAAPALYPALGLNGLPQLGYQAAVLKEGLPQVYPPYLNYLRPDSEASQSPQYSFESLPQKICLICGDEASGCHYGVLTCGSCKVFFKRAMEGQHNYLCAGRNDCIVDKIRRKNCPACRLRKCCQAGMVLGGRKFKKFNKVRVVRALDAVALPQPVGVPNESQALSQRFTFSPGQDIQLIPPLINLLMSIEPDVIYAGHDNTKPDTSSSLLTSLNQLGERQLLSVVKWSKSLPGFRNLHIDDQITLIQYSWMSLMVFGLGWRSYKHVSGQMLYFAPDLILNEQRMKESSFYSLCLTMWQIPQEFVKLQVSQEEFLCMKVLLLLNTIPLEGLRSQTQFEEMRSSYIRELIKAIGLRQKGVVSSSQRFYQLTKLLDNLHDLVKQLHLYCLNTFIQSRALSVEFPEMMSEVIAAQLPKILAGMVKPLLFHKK

On to `Cc1nc2sccn2c(=O)c1CCN1CCC(=C(c2ccc(F)cc2)c2ccc(F)cc2)CC1`, for which the Potency result in [1], in experiment [2] and in experiment [3] was “inactive” in each case. Moreover, in [4], the Potency is 29.8 µM (active). Besides, the call in [5] and in [6] was inactive.
For `O=C(O)c1ccncc1`, the Potency result in [1], in experiment [2], in experiment [7] and in [4] was “inactive” each time. The outcome in experiment [5], in experiment [6], in experiment [8], in experiment [9] and in [10] was inactive.
For the compound `Clc1ccccc1-c1nc(-c2ccncc2)no1`, the Potency entry in experiment [1] and in [2] was “inactive” each time. Also, in experiment [7], the Potency is 26.6 µM (active). The result in [5], in experiment [6], in [8], in [9] and in experiment [10] was inactive.
Take `Cc1ccc(S(=O)(=O)NC(=O)NC2CCCC2)cc1`: the Potency result in experiment [1], in [2] and in [7] was “inactive” in each case. Moreover, the compound was classed as inactive in [5], in experiment [6], in experiment [8], in [9] and in experiment [10].
Turning to `CCc1ccc(C(=O)C(C)CN2CCCCC2)cc1` (stereo unspecified), the Potency entry in [1], in [2] and in experiment [7] was “inactive” in each case. In addition, the compound was called inactive in experiment [6], in experiment [8], in experiment [9] and in [10].
`CCc1c(C)[nH]c2c1C(=O)C(CN1CCOCC1)CC2` (stereo unspecified): the Potency result in experiment [1], in [2], in experiment [7] and in experiment [4] was “inactive” in each case. Besides, the result in experiment [6], in [8], in experiment [9] and in [10] was inactive.
In the case of `O=C(Nc1ccc2c(c1)Cc1ccccc1-2)C(F)(F)F`, the Potency entry in experiment [1] and in experiment [2] was “inactive” throughout. In addition, the Potency in experiment [7] was 4.33 µM (active). The compound was classed as inactive in [5], in experiment [6], in experiment [8], in [9] and in experiment [10].
Turning to `OCCc1ccncc1`, the Potency entry in [1], in experiment [2] and in [7] was “inactive” each time. Moreover, the compound was classed as inactive in experiment [5], in experiment [6], in experiment [8], in experiment [9] and in [10].
Take `c1ccc(CN(Cc2ccccc2)Cc2ccccc2)cc1`: the Potency entry in experiment [1], in [2] and in experiment [3] was “inactive” each time. Also, the compound was classed as inactive in experiment [5], in [6], in experiment [8], in experiment [9] and in experiment [10].
Regarding `CC(=O)Nc1ccccc1O`, the Potency result in experiment [1], in experiment [7] and in experiment [3] was “inactive” in each case. The compound was classed as inactive in [5], in [6], in [8], in [9] and in experiment [10].
With `O=C1OC(=O)C2CC=CCC12` (stereo unspecified), the Potency entry in experiment [1], in experiment [7], in experiment [3] and in [4] was “inactive” each time. Also, the call in experiment [5], in experiment [6], in experiment [8], in [9] and in experiment [10] was inactive.
Regarding `Cc1nc(C)c(C)nc1C`, the Potency result in experiment [1] and in [2] was “inactive” each time. In addition, the Potency in experiment [4] is 30.6 µM (active). The compound was called inactive in [6], in experiment [8], in [9] and in [10].
Turning to `O=C(O)c1c2ccccc2cc2ccccc12`, the Potency entry in [1], in experiment [2] and in [4] was “inactive” in each case. Moreover, the result in experiment [5], in [6], in [8], in [9] and in experiment [10] was inactive.
In the case of `O=[N+]([O-])c1ccccc1CCO`, the Potency entry in experiment [1], in experiment [7] and in experiment [3] was “inactive” in each case. The result in experiment [6], in experiment [8], in [9] and in experiment [10] was inactive.
As for `O=S(=O)(O)c1cc(Cl)c(Cl)cc1Cl`, the Potency entry in experiment [1] and in [2] was “inactive” in each case. In experiment [4], the Potency is 30.6 µM (active). Also, the result in [5], in [6], in experiment [9] and in [10] was inactive.
Turning to `CC(C)=CCC[C@H](C)CCO`, the Potency entry in experiment [1], in [7] and in [3] was “inactive” each time. For the same compound, the compound was classed as inactive in [5], in [6], in [8], in experiment [9] and in experiment [10].
In the case of `OCCCO`, the Potency result in experiment [1], in experiment [7], in [3] and in experiment [4] was “inactive” each time. Moreover, the result in [5], in experiment [6], in [8], in experiment [9] and in [10] was inactive.
On to `O=C(O)c1cccnc1Nc1cccc(C(F)(F)F)c1`, for which the Potency entry in experiment [1] and in experiment [2] was “inactive” in each case. In addition, the call in [5], in [6], in experiment [8], in [9] and in experiment [10] was inactive.
With `COc1ccc(C(=O)Nc2ccccc2)cc1[N+](=O)[O-]`, the Potency entry in experiment [1] and in [3] was “inactive” each time. Also, in experiment [7], the Potency is 54.9 µM (active). Also, the call in [5], in experiment [6], in experiment [9] and in experiment [10] was inactive.
As for `c1ccc(CCNc2nc(-c3ccccc3)cs2)cc1`, the Potency entry in experiment [1], in experiment [2] and in experiment [4] was “inactive” throughout. For the same compound, the compound was classed as inactive in experiment [5], in experiment [6], in experiment [8], in experiment [9] and in [10].
For the compound `CC(C)=CCC/C(C)=C/C=N/O`, the Potency entry in experiment [1] and in experiment [2] was “inactive” throughout. Besides, the result in [5], in [6], in [8], in experiment [9] and in [10] was inactive.
Regarding `CCCc1nc(C)c2c(=O)[nH]c(-c3cc(S(=O)(=O)N4CCN(CC)CC4)ccc3OCC)nn12`, the Potency result in [1] and in experiment [7] was “inactive” in each case. The outcome in experiment [5], in experiment [6] and in experiment [8] was inactive.
Consider `C[C@H](CN1CCCC1)C(=O)c1ccc(C(F)(F)F)cc1`, for which the Potency result in [1], in [7], in experiment [3] and in [4] was “inactive” throughout. In addition, the compound was called inactive in experiment [6], in [8], in experiment [9] and in experiment [10].
For `NC(=O)c1ccccc1C(N)=O`, the Potency result in [1], in experiment [7] and in experiment [3] was “inactive” in each case. Moreover, the compound was called inactive in experiment [5], in experiment [6], in [8], in experiment [9] and in experiment [10].
Turning to `O=C(C1CCCCC1)N1CC(=O)N2CCCc3ccccc3C2C1` (stereo unspecified), the Potency result in experiment [1], in [7], in experiment [3] and in experiment [4] was “inactive” in each case. Besides, the outcome in experiment [5], in [6], in experiment [9] and in experiment [10] was inactive.
As to `CC1(C)CC(=O)CC(C)(C)N1`, the Potency entry in [1], in experiment [7] and in experiment [3] was “inactive” throughout. For the same compound, the outcome in experiment [6], in experiment [8], in experiment [9] and in [10] was inactive.
For `CC(=O)Nc1ccn(C2COC(COC(=O)c3ccccc3)O2)c(=O)n1` (stereo unspecified), the Potency entry in experiment [1], in experiment [7], in experiment [3] and in [4] was “inactive” throughout. Besides, the result in [5], in experiment [6], in experiment [9] and in experiment [10] was inactive.
